# Laboratory results published in PubChem BioAssay.
# Where “and” joins values, the source holds several entries; their conditions need not be identical. Equal entries are not always repeated. For some of these results: Measured potencies and affinities stand elsewhere. Calls of active or inactive are those of the source.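 The calls were made as follows, unless noted: active = normalized viability below 100% at a tested concentration; inactive = the rest.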
# Experiments:
# [1] = polyglutamine-triggered caspase-3 activation inhibitors, cell-based (AID 1583); conditions: polyglutamine-induced caspase-3 activation, cell assay; stronger effect = higher value;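 tested at 10 µM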
# [2] = suppressors of polyQ aggregation in yeast, 75Q-TubU reporter (AID 1593); conditions: Yeast 75Q polyglutamine aggregation reporter
# [3] = rescue of polyQ-huntingtin neuronal dysfunction in worms, whole organism, C. elegans mechanosensory neurons, N-terminal huntingtin (AID 1599); conditions: touch response, stronger effect = higher value
# [4] = inhibitors of mitochondrial cytochrome c release, biochemical, purified mitochondria (AID 1603); conditions: stronger effect = lower value;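 also: mouse liver mitochondria challenged with calcium chloride; signal normalized to the plate average as 100%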
# [5] = inhibitors of polyQ protein aggregation (AID 1604); conditions: polyglutamine-induced protein aggregation inhibition assay; stronger effect = higher value; tested at 2.5 µM
# [6] = enhancers of glutamate uptake in motor neurons, MN-1 cell line (AID 1612); conditions: MN-1 motor neuron cells, stronger effect = higher value;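 also: tested at 1 µM final; 0% = mean of DMSO vehicle wells on each plate; positive means more glutamate uptake than control and negative means less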
# [7] = suppressors of polyglutamine aggregation in yeast, 75Q-TubH (AID 1616); conditions: S. cerevisiae 75Q-TubH polyglutamine aggregation suppression; stronger effect = higher value
# [8] = molecular target: 6-phosphogluconate dehydrogenase, decarboxylating (Homo sapiens) (UniProt P52209); test: 6PGD enzyme inhibitors, primary screen, biochemical, human, recombinant enzyme, NADPH absorbance (AID 1159550;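 active = at least 20% inhibition of 6-phosphogluconate dehydrogenase activity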); conditions: recombinant 6PGD, NADPH absorbance 341 nm; at 10 µM; stronger effect = higher value
# [9] = differential killing of epithelial or mesenchymal cells, primary screen, imaging, PC-3E GFP, TEM4-18 mCherry, co-culture (AID 1345086;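 active = compounds killing one labelled cell type while sparing the other, by normalised counts and ratio limits, not self-fluorescent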;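 as to all read-outs here: cells exposed to compound for 72 h before imaging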;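 as to red/green cell ratio (normalised): normalised mesenchymal count divided by normalised epithelial count so high means epithelial killing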); conditions: imaging cell counts, at 1 µM; for red/green cell ratio (normalised): actives lie on both sides, counts scaled to control wells, 1 = unselective
# [10] = sensitizers of A549 cells to miR-34 induction, primary screen, imaging, A549 dox-inducible miR-34, nuclei and caspase counts (AID 1347080;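 active = compounds whose cell count with miR-34 switched on is under 0.7 times the count with it off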); conditions: A549 miR-34 inducible, Hoechst nuclei count, 48 h
# [11] = survival rescue of mitochondrial mutant cells in low glucose, primary screen, MELAS cybrids, Rieske KO mouse fibroblasts, CellTiter-Glo (AID 1508586;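 active = mean z-score across replicates of 1.96 or higher in either the MELAS or the Rieske mutant cell line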;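 also: z relative to plate mean and SD of compound and empty wells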)
# [12] = molecular target: Mitogen-activated protein kinase 7 (Homo sapiens) (UniProt Q13164); test: ERK5 transactivation activators in reporter cells, primary screen, cell-based, HTS (AID 1508626;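 active = luciferase signal above three times the same-plate solvent-only control wells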;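 also: luciferase driven by Gal4-ERK5 fusion binding five Gal4 sites before minimal TATA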); conditions: HeLa Gal4-ERK5 transactivation, 18 h, at 5 µM, stronger effect = higher value
# [13] = hESC survival regulators, cell-based (AID 493140; call rule not given here;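 also: cells exposed to compounds for four days before counting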); conditions: human embryonic stem cell survival screen; stronger effect = higher value
# [14] = liver-stage malaria parasite growth inhibition, primary screen, cell-based, HepG2, luciferase luminescence, HepG2 viability (AID 624349; in the data active = parasite load remaining mostly below about 12%, no sharp cut-off; inactive = mostly above about 10%;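 also: 100% = mean of DMSO negative control wells on the same plate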); conditions: P. berghei liver stage in HepG2, luciferase luminescence, concentration not given here; parasite load remaining: stronger effect = lower value; viability: measured here: HepG2 viability without parasites
# [15] = circadian clock period modulators, cell-based, LOPAC library, luminescence reporter (AID 2774; call rule not given here;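 also: values are relative to mean of DMSO wells on each plate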); conditions: circadian reporter cells, at 7 µM, actives lie on both sides
# [16] = phospholipid biosynthesis inhibitors in animal cells, primary screen, cell-based, LOPAC library, screen 4 (AID 1347384; call rule not given here); conditions: phospholipid biosynthesis inhibition screen, at 10 µM
# [17] = ovarian cancer cell viability with rucaparib, profiling panel, oncology-focused library, rucaparib conditional (AID 1508598); conditions: patient-derived ovarian cancer cells, CellTiter-Glo viability, 144 h, stronger effect = lower value
# [18] = viability rescue of complex I mutant cybrids, primary screen, cell-based, galactose medium, ATP luminescence (AID 1645843;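 active = z-score of at least 1.8 in each of two replicates, scored against plate mean and spread of sample wells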;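 also: positive z means more ATP and so rescue of galactose-driven cybrid death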); conditions: complex I mutant cybrid cells, 72 h, stronger effect = higher value
# [19] = measured here: epithelial PC-3E GFP cell survival
# [20] = measured here: mesenchymal TEM4-18 mCherry cell survival
# [21] = stronger effect = lower value, cell number ratio, induced over uninduced
# [22] = measured here: relative caspase fold change +Dox/-Dox
# [23] = measured here: total cells with miR-34 induction, stronger effect = lower value
# [24] = measured here: total cells without miR-34 induction
# [25] = MELAS cybrid survival, CellTiter-Glo 48 h, stronger effect = higher value
# [26] = Rieske KO mouse fibroblast survival, CellTiter-Glo 72 h
# 6-phosphogluconate dehydrogenase, decarboxylating (Homo sapiens), sequence (P52209 whole entry, looked up): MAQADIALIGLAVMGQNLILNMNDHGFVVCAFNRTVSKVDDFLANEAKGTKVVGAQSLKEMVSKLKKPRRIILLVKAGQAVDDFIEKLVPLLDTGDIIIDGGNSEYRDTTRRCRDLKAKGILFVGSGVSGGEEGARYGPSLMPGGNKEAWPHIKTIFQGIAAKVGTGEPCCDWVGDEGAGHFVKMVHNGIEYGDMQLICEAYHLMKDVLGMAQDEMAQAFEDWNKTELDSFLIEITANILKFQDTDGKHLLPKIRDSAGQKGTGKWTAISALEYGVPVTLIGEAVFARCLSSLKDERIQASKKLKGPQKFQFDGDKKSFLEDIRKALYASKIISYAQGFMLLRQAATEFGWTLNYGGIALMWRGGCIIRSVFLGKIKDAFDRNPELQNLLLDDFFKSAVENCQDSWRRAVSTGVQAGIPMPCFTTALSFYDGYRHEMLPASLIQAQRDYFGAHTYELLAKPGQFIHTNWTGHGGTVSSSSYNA
# Mitogen-activated protein kinase 7 (Homo sapiens), sequence (Q13164 whole entry, looked up, the tested form may be a part): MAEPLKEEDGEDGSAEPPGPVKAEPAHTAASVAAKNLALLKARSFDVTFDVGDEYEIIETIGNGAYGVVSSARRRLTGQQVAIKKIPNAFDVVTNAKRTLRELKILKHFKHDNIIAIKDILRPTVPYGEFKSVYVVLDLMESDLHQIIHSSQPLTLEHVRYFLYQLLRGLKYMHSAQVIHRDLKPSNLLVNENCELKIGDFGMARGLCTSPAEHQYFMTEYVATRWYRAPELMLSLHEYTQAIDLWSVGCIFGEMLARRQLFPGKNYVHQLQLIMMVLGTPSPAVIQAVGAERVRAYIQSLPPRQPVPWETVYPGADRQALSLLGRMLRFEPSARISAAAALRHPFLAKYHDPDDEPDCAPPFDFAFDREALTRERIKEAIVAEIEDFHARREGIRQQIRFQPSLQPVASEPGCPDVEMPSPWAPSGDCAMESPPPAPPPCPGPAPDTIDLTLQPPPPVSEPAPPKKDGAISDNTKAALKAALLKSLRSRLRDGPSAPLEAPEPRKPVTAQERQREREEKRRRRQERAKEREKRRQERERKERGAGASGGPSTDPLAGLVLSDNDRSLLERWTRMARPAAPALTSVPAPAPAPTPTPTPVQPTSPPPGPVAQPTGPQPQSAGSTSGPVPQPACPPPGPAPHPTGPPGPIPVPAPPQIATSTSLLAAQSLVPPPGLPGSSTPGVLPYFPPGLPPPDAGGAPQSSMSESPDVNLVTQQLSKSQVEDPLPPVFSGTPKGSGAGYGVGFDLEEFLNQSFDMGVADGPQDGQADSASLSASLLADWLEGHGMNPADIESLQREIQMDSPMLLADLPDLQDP
smiles,measurement,setting,value
COc1ccc(-c2coc3cc(O)cc(O)c3c2=O)cc1,inhibition,[1],-2.46%
same,score,[2],1.27
same,rescue above control,[3],4
same,cytochrome c release ratio,[4],2.73
same,inhibition of aggregation,[5],22.4%
same,glutamate uptake change,[6],10.2%
same,aggregation suppression score,[7],1.01
same,inhibition,[8],17.9% (inactive)
same,red/green cell ratio (normalised),[9],0.99 (inactive)
same,normalised cell number,[9]; [19],1.32
same,normalised cell number,[9]; [20],1.3
same,fold change,[10]; [21],0.896 (inactive)
same,fold change,[10]; [22],0.917
same,cell count,[10]; [23],7900
same,cell count,[10]; [24],8810
same,z-score,[11]; [25],-0.162 (inactive)
same,z-score,[11]; [26],-1.4
same,luciferase signal,[12],16 AU (inactive)
CCC(c1ccc(O)cc1)C(CC)c1ccc(O)cc1 (stereo not given),inhibition,[1],87.7%
same,score,[2],-0.18
same,rescue above control,[3],0
same,cytochrome c release ratio,[4],0.95
same,inhibition of aggregation,[5],62%
same,glutamate uptake change,[6],-7.89%
same,aggregation suppression score,[7],-0.0418
same,survival,[13],2.75 (inactive)
same,parasite load remaining,[14],53.4% (inactive) and 65.7% (inactive)
same,viability,[14],91.5% and 76.1%
same,inhibition,[8],-4.21% (inactive)
same,red/green cell ratio (normalised),[9],0.99 (inactive)
same,normalised cell number,[9]; [19],1.08
same,normalised cell number,[9]; [20],1.07
same,fold change,[10]; [21],0.875 (inactive) and 0.921 (inactive)
same,fold change,[10]; [22],1.39 and 0.838
same,cell count,[10]; [23],8210 and 9640
same,cell count,[10]; [24],9390 and 10500
same,z-score,[11]; [25],-0.359 (inactive) and -2.3 (inactive)
same,z-score,[11]; [26],0.432 and -0.759
same,luciferase signal,[12],40 AU (inactive)
O=C(CCc1ccc(O)cc1)c1c(O)cc(O)cc1O,period change,[15],0.135 h (inactive)
same,inhibition,[8],4.36% (inactive)
same,red/green cell ratio (normalised),[9],1.14 (inactive)
same,normalised cell number,[9]; [19],0.95
same,normalised cell number,[9]; [20],1.08
same,fold change,[10]; [21],1 (inactive) and 0.951 (inactive)
same,fold change,[10]; [22],1.21 and 0.641
same,cell count,[10]; [23],10100 and 9910
same,cell count,[10]; [24],10100 and 10400
same,outcome,[16],inactive
same,z-score,[11]; [25],-0.355 (inactive)
same,z-score,[11]; [26],0.489
same,viability,"[17]; at 0.000305 µM, OCI-C5x cells, with rucaparib 10 µM, 100% = cells with rucaparib alone",108% (inactive)
same,viability,"[17]; at 0.000305 µM, OCI-C5x cells, without rucaparib",119% (inactive)
same,viability,"[17]; at 0.000305 µM, OCI-P5x cells, with rucaparib 20 µM, 100% = cells with rucaparib alone",96.8% (active)
same,viability,"[17]; at 0.000305 µM, OCI-P5x cells, without rucaparib",97% (active)
same,viability,"[17]; at 0.00122 µM, OCI-C5x cells, with rucaparib 10 µM, 100% = cells with rucaparib alone",115% (inactive)
same,viability,"[17]; at 0.00122 µM, OCI-C5x cells, without rucaparib",108% (inactive)
same,viability,"[17]; at 0.00122 µM, OCI-P5x cells, with rucaparib 20 µM, 100% = cells with rucaparib alone",95.8% (active)
same,viability,"[17]; at 0.00122 µM, OCI-P5x cells, without rucaparib",99.2% (active)
same,viability,"[17]; at 0.00488 µM, OCI-C5x cells, with rucaparib 10 µM, 100% = cells with rucaparib alone",122% (inactive)
same,viability,"[17]; at 0.00488 µM, OCI-C5x cells, without rucaparib",115% (inactive)
same,viability,"[17]; at 0.00488 µM, OCI-P5x cells, with rucaparib 20 µM, 100% = cells with rucaparib alone",103% (inactive)
same,viability,"[17]; at 0.00488 µM, OCI-P5x cells, without rucaparib",104% (inactive)
same,viability,"[17]; at 0.0195 µM, OCI-C5x cells, with rucaparib 10 µM, 100% = cells with rucaparib alone",110% (inactive)
same,viability,"[17]; at 0.0195 µM, OCI-C5x cells, without rucaparib",123% (inactive)
same,viability,"[17]; at 0.0195 µM, OCI-P5x cells, with rucaparib 20 µM, 100% = cells with rucaparib alone",104% (inactive)
same,viability,"[17]; at 0.0195 µM, OCI-P5x cells, without rucaparib",110% (inactive)
same,viability,"[17]; at 0.0781 µM, OCI-C5x cells, with rucaparib 10 µM, 100% = cells with rucaparib alone",116% (inactive)
same,viability,"[17]; at 0.0781 µM, OCI-C5x cells, without rucaparib",121% (inactive)
same,viability,"[17]; at 0.0781 µM, OCI-P5x cells, with rucaparib 20 µM, 100% = cells with rucaparib alone",104% (inactive)
same,viability,"[17]; at 0.0781 µM, OCI-P5x cells, without rucaparib",109% (inactive)
same,viability,"[17]; at 0.313 µM, OCI-C5x cells, with rucaparib 10 µM, 100% = cells with rucaparib alone",115% (inactive)
same,viability,"[17]; at 0.313 µM, OCI-C5x cells, without rucaparib",117% (inactive)
same,viability,"[17]; at 0.313 µM, OCI-P5x cells, with rucaparib 20 µM, 100% = cells with rucaparib alone",109% (inactive)
same,viability,"[17]; at 0.313 µM, OCI-P5x cells, without rucaparib",113% (inactive)
same,viability,"[17]; at 1.25 µM, OCI-C5x cells, with rucaparib 10 µM, 100% = cells with rucaparib alone",105% (inactive)
same,viability,"[17]; at 1.25 µM, OCI-C5x cells, without rucaparib",125% (inactive)
same,viability,"[17]; at 1.25 µM, OCI-P5x cells, with rucaparib 20 µM, 100% = cells with rucaparib alone",97.8% (active)
same,viability,"[17]; at 1.25 µM, OCI-P5x cells, without rucaparib",110% (inactive)
same,viability,"[17]; at 5 µM, OCI-C5x cells, with rucaparib 10 µM, 100% = cells with rucaparib alone",109% (inactive)
same,viability,"[17]; at 5 µM, OCI-C5x cells, without rucaparib",132% (inactive)
same,viability,"[17]; at 5 µM, OCI-P5x cells, with rucaparib 20 µM, 100% = cells with rucaparib alone",108% (inactive)
same,viability,"[17]; at 5 µM, OCI-P5x cells, without rucaparib",111% (inactive)
same,luciferase signal,[12],60 AU (inactive)
same,z-score,[18],1.71 (inactive)
